# Only some compounds are listed: those with a hit (about 3.8% of all), similar ones and a draw of the others.
# A1 inh: caspase 3/7 activation in MEF A1-2A-BIM cells, primary screen, A1 inhibitor project, cell-based, luminescence, HTS; caspase activation, % (test concentration not listed); hit rate 0.066% among 330,000; Caspase-Glo 3/7 luminescence, 3 h; percent of clofoctol response, vehicle zero;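 active = over half of replicate activation scores above 10%, or exactly half above 10 with the replicate mean above 10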
# Mdm2 MdmX PPI: inhibitors of human Mdm2-MdmX association, primary screen, cell-based, luminescence, split luciferase, SaOS-2, uHTS. Protein Mdm4 (Homo sapiens) + E3 ubiquitin-protein ligase Mdm2 (Homo sapiens), …. SaOS-2 split-luciferase Mdm2/MdmX complementation. inhibition, % at 8 µM. hit rate 3% among 330,000. AID 485346, 2010;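 active = inhibition of at least 50% at 8 µM in the primary screen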
# Beta cell apopt: inhibitors of cytokine-induced beta cell apoptosis, primary screen, luminescence; protection from apoptosis, % (concentration not given with the values); hit rate 0.8% among 300,000; INS-1E cytokine-induced death, ATP luminescence, 48 h; percent of positive-control rescue, neutral wells zero; AID 435005, 2010;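 active = Every replicate reaches about 75%, or at least half do and their mean reaches it too, limit read from the data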;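 also: 0% = cytokine-treated negative control wells and 100% = positive control rescue; higher means more ATP so stronger rescue from cytokine killing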
# NTR1 agonist: agonists of human NTR1, primary screen, imaging, U2OS cells, beta-arrestin-GFP, high content; AID 493036, 2011; NTR1-U2OS beta-arrestin-GFP spot imaging, agonist mode; Neurotensin receptor type 1 (Homo sapiens), P30989; hit rate 0.17% among 330,000; activation, % at 20 µM;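 active = activation at or above 40% of the spot to cytoplasm intensity ratio, with at least 20 cells analyzed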;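 also: 0% = DMSO without peptide and 100% = 100 nM NTR1 peptide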
# Target sequence (P30989 whole entry, looked up): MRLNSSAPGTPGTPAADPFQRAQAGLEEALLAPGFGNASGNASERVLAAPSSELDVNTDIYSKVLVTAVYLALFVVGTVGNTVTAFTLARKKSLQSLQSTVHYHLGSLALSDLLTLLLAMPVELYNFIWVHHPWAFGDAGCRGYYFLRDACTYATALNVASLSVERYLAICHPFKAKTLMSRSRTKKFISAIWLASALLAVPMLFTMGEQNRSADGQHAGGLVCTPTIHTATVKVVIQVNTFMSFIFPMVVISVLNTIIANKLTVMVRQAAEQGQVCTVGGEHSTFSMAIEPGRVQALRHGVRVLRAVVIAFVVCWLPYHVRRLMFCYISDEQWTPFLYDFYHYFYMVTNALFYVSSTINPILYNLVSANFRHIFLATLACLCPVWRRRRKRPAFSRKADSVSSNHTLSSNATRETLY
# Jurkat NFkB inh: inhibitors of induced NF-kB luciferase reporter, primary screen, TCR NF-kB activation inhibitor project, cell-based, luminescence, uHTS; Jurkat, PMA/ionomycin-induced NF-kB luciferase reporter; inhibition, % at 4 µM; hit rate 0.53% among 330,000; in the data active = inhibition above about 50%
# 697 NFkB inh: inhibitors of PMA/ionomycin-induced NF-kB reporter, 697 cells, primary screen, B-cell NF-kB inhibitor project, cell-based, luminescence, uHTS | 697 B-cell NF-kB luciferase reporter, 16 h | inhibition, % at 4 µM | hit rate 0.33% among 330,000; in the data active = inhibition above about 35%
# Mdm2 MdmX conf: Mdm2-MdmX complex disruptors, retested hits, confirmation, luminescence, single concentration. shares compounds with Mdm2 MdmX PPI. Mdm2-MdmX binding, luminescent assay. inhibition, % at 8 µM. hit rate 55% among 10,000; in the data active = inhibition above about 40%
# Full FLuc ctr: full-length luciferase signal inhibition, confirmation, counter-screen for Mdm2/MdmX interaction inhibitor project, cell-based, single concentration, SaOS-2 | shares compounds with Mdm2 MdmX PPI | SaOS-2 full-length luciferase counterscreen, luminescence | inhibition, % at 8 µM | hit rate 77% among 6,200;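 active = mean inhibition at 8 µM reaching about 37%, which flags the compound as non-specific, limit read from the data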;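 also: p53-null SaOS-2 cells with luciferase driven by a doxycycline-inducible promoter; compound on cells about two nights before reading with doxycycline added after day one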
# * marks the source's active call; other numbers are inactive results; ? = inconclusive; . = no result given.
SMILES,A1 inh,Mdm2 MdmX PPI,Beta cell apopt,NTR1 agonist,Jurkat NFkB inh,697 NFkB inh,Mdm2 MdmX conf,Full FLuc ctr
CCN(C(=O)CSc1nc2n[nH]c(C)c2c(=N)n1-c1ccc(Cl)c(C)c1)c1cccc(C)c1,-4,76*,34,26,9,5,21,.
Cc1nnc(NC(=O)c2ccc(S(=O)(=O)N3CCc4ccccc4C3)cc2)o1,-7,24,-2,0,-21,-10,.,.
O=C(NCCc1ccccc1)C1CCC(CNc2nc(=S)[nH]c3ccccc23)CC1 (centres undefined),0,96*,6,-1,-4,-26,6,.
CCOc1cc(/C=N/NC(=O)c2ccc(=O)n(C)c2)ccc1O,1,8,0,0,7,5,.,.
CCCCNC(=O)c1ccc(Cn2c(=S)[nH]c3c([nH]c4ccc(OC)cc43)c2=O)cc1,51*,89*,101*,4,-19,-7,16,.
CCCCN(CCCC)S(=O)(=O)c1ccc(C(=O)Nc2nnc(COC)o2)cc1,0,59*,6,-1,-11,-75,22,.
COCC1CCCCN1C(=O)c1cccc(OC2CCN(C(=O)C3CC3)CC2)c1 (centres undefined),0,-13,7,0,-26,-29,.,.
CC(C)(C)OC(=O)NCCCC[C@@H](C(=O)NCCCCCCCCCCC(=O)N1CCN(C(=O)OC(C)(C)C)CC1)n1cc(CCO)nn1,0,27,21,1,27,-45,.,.
Cc1nc(SCc2nc3ccccc3[nH]2)c2oc3cc(Br)ccc3c2n1,-2,65*,1,-3,-3,-6,12,.
C#CCOCCOCCOCCNc1nc(N2CCN(C(=O)CCCCCCCCCCNC(=O)[C@@H](CCSC)n3cc(CCO)nn3)CC2)nc(N2CCN(C(=O)CCCCCCCCCCNC(=O)[C@H]([C@@H](C)CC)n3cc(CCCCN=C(N)N)nn3)CC2)n1,1,5,37,11,4,-7,.,.
N#Cc1c2ccc(OCC(=O)NCc3ccco3)cc2n2ccccc12,-1,2,0,0,13,16,.,.
COC(=O)c1ccc(C)c(NC(=O)CCCN2C(=O)NC(C)(C)C2=O)c1,0,4,1,-2,10,18,.,.
COc1ccc(/C=C2/NC(=O)N(Cc3ccccc3F)C2=O)cc1OC,0,85*,-5,1,-1,19,7,.
COc1ccccc1/C=N/NC(=O)c1[nH]c(C)c(C(=O)N/N=C/c2ccccc2OC)c1C,0,-33,1,3,-7,-10,.,.
COc1ccccc1C(=O)NC(=O)COC(=O)c1cccc(NC(C)=O)c1,0,6,.,1,-4,-11,.,.
O=C(NC1CCCCC1)C(c1ccc(F)cc1)N(Cc1ccccc1)C(=O)CN1C(=O)c2ccccc2S1(=O)=O (centres undefined),-1,61*,3,1,-8,5,66*,94*
CC1CCN(C(=O)c2ccc(NC3=C(Cl)C(=O)N(Cc4ccccc4)C3=O)cc2)CC1,.,58*,.,18,16,-1,38,.
O=C(NCc1ccco1)/C(=C/c1cccc(C(F)(F)F)c1)c1nc2ccccc2[nH]1,0,83*,.,0,1,1,84*,38*
COc1ccc(C(=O)Nc2ccc(-c3nnn(CC(=O)NCc4ccco4)n3)cc2)cc1,1,68*,19,-1,2,27,35,.
COc1ccc(NC(=O)c2oc3ccc(S(=O)(=O)N4CCC5(CC4)OCCO5)cc3c2C)cc1,?,71*,-1,2,5,7,35,.
COc1cc(/C=C2/OC(=O)c3cc([N+](=O)[O-])ccc32)cc(OC)c1OC,0,67*,0,1,-12,13,0,.
CN(CC(=O)Nc1ccccc1Cl)C(=O)COC(=O)C1CCN(c2ccc(C(F)(F)F)cn2)CC1,-1,15,-1,1,-5,5,.,.
CCOc1ccc(/C=N/NC(=O)c2ccccc2O)cc1CN1CC2CC(C1)c1cccc(=O)n1C2 (centres undefined),1,18,-4,4,3,7,.,.
CCCN(CCC)CCNC(=O)C1CCN(Cc2nc(-c3ccc(Cl)cc3)oc2C)CC1,0,88*,5,-1,6,19,79*,30
N#CCc1ccc(NC(=O)c2ccc(S(=O)(=O)N3CCCC3)cc2)cc1,0,25,-5,1,26,14,.,.
SMILES,A1 inh,Mdm2 MdmX PPI,Beta cell apopt,NTR1 agonist,Jurkat NFkB inh,697 NFkB inh,Mdm2 MdmX conf,Full FLuc ctr
O=Cc1[nH]c2ccccc2c1N(C(=O)CCl)c1ccc([N+](=O)[O-])cc1,-1,97*,9,8,6,-12,94*,25
Cc1cnc(NC(=O)c2cccc(S(=O)(=O)N3CCOCC3)c2)s1,0,9,-7,-2,-19,-31,.,.
CC(=O)Nc1ccc(-c2cc(-c3ccccc3)nc(-c3ccccc3)n2)cc1,1,56*,10,4,0,-37,47*,92*
OC(COc1ccc(CNCCc2ccccc2F)cc1)CN1CCCCC1 (centres undefined),0,55*,3,0,48,10,40*,54*
COc1ccc(C2CC(c3ccccc3C(F)(F)F)=NN2c2ccc(S(N)(=O)=O)cc2)cc1 (centres undefined),.,67*,.,10,.,7,62*,70*
CCc1nc2ccc(C(=O)N3CCN(c4cccc(OC)c4)CC3)cc2nc1CC,0,64*,1,2,-7,5,39,63*
Cc1ccccc1SCC(=O)OCC(=O)N(C)c1c(N)n(Cc2ccccc2)c(=O)[nH]c1=O,-1,14,-7,0,-5,3,.,.
O=C(CSc1nc2ccccc2c(=O)n1-c1ccccc1)N1CCc2ccccc21,1,55*,8,6,1,4,68*,81*
Cc1sc(NC(=O)C2=COCCO2)c(C(N)=O)c1C,0,-15,-5,2,-12,-20,.,.
CCc1ccc(Oc2coc3cc(OCC(=O)Nc4cc(C)ccc4C)ccc3c2=O)cc1,3,52*,22,1,3,-10,14,.
